# Screening data (PubChem BioAssay)
# MBNL1-CUG inh – inhibitors of human MBNL1 binding to CUG repeat RNA. Q9NR56. TR-FRET MBNL1-His/biotin-(CUG)12 binding, 665/545 ratio. Potency, µM (titrated, usually from 57.5 µM), hits mostly inhibitors. 280,000 tested, 0.036% active; active = well fitted inhibition curve with a large enough effect in the signal ratio, with a control signal flat, not every such curve was filed as active; inconclusive = small, poorly fitted or top-dose-only effect, or effect the other way, or a change in a side signal; inactive = no such curve, though single readings can be large or run the other way; the % refers to the signal ratio
#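 His-tagged MBNL1 binding to biotinylated (CUG)12 RNA was measured by TR-FRET using terbium anti-His antibody (0.055 ng/ul final) and streptavidin-XL665 (5 nM final). Compounds were titrated 92 nM to 58 uM; 60 min at room temperature.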
# CtBP-E1A inh – inhibitors of CtBP/E1A interaction. AlphaScreen GST-E1A/His-CtBP binding, 1536-well; hits give low values. activity change, % (concentration not given with the values). 340,000 tested, 0.49% active. AID 651724; in the data active = activity change below about -65%; inconclusive = mostly about -30% to -63%
#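 Homogeneous bead-based format: GST-tagged E1A captured on glutathione donor beads, His-tagged CtBP on nickel acceptor beads; compounds precede bead addition by 2 h at 37 °C.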
# CBFb-RUNX1 inh – CBF-beta/RUNX1 interaction disruption; AlphaScreen CBFb-His/RUNX1-biotin binding, biochemical; 230,000 tested, under 10 active; Potency, µM (doses to about 59.8 µM), most hits filed as inhibitors; Q01196+Q13951; AID 1477
#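 Read-out: AlphaScreen. Format: His-CBF-beta with biotinylated RUNX1 (30 nM each) preincubated 20 min, compound 15 min, Ni-chelate plus streptavidin beads 90 min; room temperature throughout.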
# RORgamma inh – inhibitors of mouse ROR gamma transcriptional activity. P51450. AID 2551. Drosophila S2 Gal4-RORgamma UAS-luciferase reporter, 20 h. Potency, µM (series often up to 53.6 µM), hits mostly inhibitors. 310,000 tested, 5.4% active; note: nearly all actives have a fitted effect of over 60% in size
# Target sequence (P51450 whole entry, looked up, the tested form may be a part): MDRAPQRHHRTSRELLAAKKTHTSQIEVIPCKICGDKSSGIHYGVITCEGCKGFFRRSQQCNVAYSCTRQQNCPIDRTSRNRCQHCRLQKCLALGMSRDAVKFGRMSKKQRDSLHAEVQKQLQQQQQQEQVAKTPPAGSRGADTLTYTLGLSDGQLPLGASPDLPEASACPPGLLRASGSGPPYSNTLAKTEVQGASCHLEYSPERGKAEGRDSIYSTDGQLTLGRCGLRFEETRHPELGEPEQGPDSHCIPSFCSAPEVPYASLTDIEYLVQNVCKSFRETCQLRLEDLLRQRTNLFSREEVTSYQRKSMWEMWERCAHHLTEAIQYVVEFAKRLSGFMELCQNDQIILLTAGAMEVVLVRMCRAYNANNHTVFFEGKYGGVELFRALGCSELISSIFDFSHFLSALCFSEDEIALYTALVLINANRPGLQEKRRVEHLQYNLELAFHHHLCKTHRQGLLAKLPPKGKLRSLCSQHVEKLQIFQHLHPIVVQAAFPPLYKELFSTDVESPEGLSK
#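 A Gal4/UAS one-hybrid system in insect cells: metallothionein-promoter Gal4–ROR gamma fusion plus Photinus luciferase reporter. Copper sulfate 700 uM final, 20 hr ambient incubation, luminescent detection after 10 min with reagent.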
# Six1-Eya2 blk – Six1/Eya2 interaction inhibition | Q15475+O00167 | 360,000 tested, 0.56% active | activity change, % (no concentration beside the values) | AID 651725 | AlphaScreen GST-Six1/His-Eya2 binding, biochemical; hits give low values; in the data active = activity change below about -65%; inconclusive = mostly about -30% to -63%
#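 AlphaScreen luminescence read after one hour at 37 °C in darkness. Pin-transferred compounds met GST-Six1 and His-Eya2 protein (5X stock 250 nM/500 nM) plus glutathione donor and Ni-chelate acceptor beads (5X, 50 ug/mL).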
# VP16 counter – Gal4-VP16 reporter inhibition counter-screen. Drosophila S2 Gal4-VP16 UAS-luciferase, luminescence, 20 h. Potency, µM (doses to about 53.6 µM), most hits filed as inhibitors. 310,000 tested, 3.5% active. AID 2546;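 note: Gal4-VP16 expression switched on by copper sulfate through the metallothionein promoter; nearly all actives have a fitted effect of over 50% in size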
# Numbers stand for hits; n = inactive; u = inconclusive; x = no result given; [ ] = another dose, or the depositor's remark. Sampled rows, rich in hits. Any-hit rate of the full collection: about 5.5%. Unless noted, calls come from the whole dose curve; as a rule, active = well fitted curve in the direction sought with a large enough effect; inconclusive = small, poorly fitted or top-dose-only effect, or another doubt; inactive = no such curve, though single readings can be large; an effect the other way counts as inactive or inconclusive.
SMILES,MBNL1-CUG inh,CtBP-E1A inh,CBFb-RUNX1 inh,RORgamma inh,Six1-Eya2 blk,VP16 counter
COc1ccc(NC(=S)NCCc2c[nH]c3ccccc23)c(OC)c1,n[11.5 µM],x,n,7.9µM,n,u
CCC(C)c1ccc(OCC(=O)Nc2ccc(CN3CCOCC3)cc2)cc1 (stereo unspecified),n,n,x,n,n,n
CCOC(=O)C1CCN(C(=O)COc2ccc3c(C)cc(=O)oc3c2)CC1,x,n,x,x,n,x
CC(C)(C)N1CC23CCC(C[C@@H]2C1=O)O3 (stereo partly specified),x,x,x,x,n,x
CCC(NC(=O)Cc1c(C)c2cc3c(cc2oc1=O)OC(C)(C)CC3)C(=O)O (stereo unspecified),n,x,x,n,n,n
COc1cc(OC)c(OC)cc1/C=C(\C#N)C(=O)NCc1cccs1,n,n,x,n,n,n
CC(C)(C)OC(=O)NCCCC[C@H](NC(=O)c1nc[nH]c1C(=O)N1CCN(c2ccccc2)CC1)C(=O)OC(C)(C)C,n,n,n,13µM,n,u
CC1CCCCC1NC(=O)c1cncc(Br)c1 (stereo unspecified),n,n,n,n,n,n
CC(C)(C)S(=O)(=O)c1cnc2c(-c3ccc(F)cc3)cnn2c1N,n,n,n,4.5µM,n,n
S=C1NC2=C(CCCC2=C2SCCCS2)C(c2ccccc2)N1 (stereo unspecified),n,x,n,u,n,7.94µM
Cc1cccc(N=Nc2ccc(O)c3ncccc23)c1,n,-79.1,n,0.112µM,-84.5,0.0355µM
CN(Cc1cn(-c2ccccc2)nc1-c1ccc2c(c1)OCO2)Cc1nccn1C,n,x,n,11.2µM,u,11.2µM
Cc1ccc(-n2c(-c3ccccc3)n[nH]c2=S)c(C)c1,n,n,x,5µM,n,4.5µM
CCOC(=O)c1sc(-c2ccc(C)cc2)c(C#N)c1C,n,n,n,n,n,n
CN(C)S(=O)(=O)c1cccc(NC(=S)N/N=C/C(c2ccccc2)c2ccccc2)c1,x,n,n,3.5µM,n,5µM
O=S(=O)(NCc1nnnn1-c1ccc(F)cc1)c1ccc(F)cc1,x,n,x,x,n,x
CC(C)[C@@H]1CC[C@@H](C)C[C@H]1OC(=O)C[n+]1cc(-c2ccc(Cl)cc2)n2c1CCCCC2,n,n,n,u,n,11.2µM
O=C(NC1CCCCC1)C(Cc1ccccc1)NS(=O)(=O)c1cccs1 (stereo unspecified),n,n,n,n,n,n
Nc1ccccc1C(=O)NNC(=O)C(=O)/C=C(\O)c1ccccc1,x,n,n,11µM,n,u
CC(C)(C)c1cc(C(=O)N/N=C/c2ccccc2O)n(-c2ccccc2)n1,n,n,n,0.63µM,n,1.1µM
CC(=O)OC1CC(OC(C)=O)[C@]2(C)C(CC(=O)[C@]3(C)C2CC[C@@]2(C)C(C(=O)O)OC(=O)C4OC423)C1(C)C (stereo partly specified),x,x,n,n,x,n
CC(Oc1ccccc1)C(=O)N=C1SC2CS(=O)(=O)CC2N1c1ccccc1 (stereo unspecified),n,x,x,n,n,n
C/C=C(\C)C(=O)NCCN1C2=NC[C@H](C(C)C)N2C[C@@H]1Cc1ccc(OC)cc1,n,-70.3,n,n,-72.3,n
COc1ccccc1/C=C/C(=O)NC(=S)N(C)C1CCCCC1,n,n,n,u,n,3.2µM
CC(NC(=O)Nc1ccccc1)C(c1cccs1)N1CCOCC1 (stereo unspecified),n,n,n,u,n,n
SMILES,MBNL1-CUG inh,CtBP-E1A inh,CBFb-RUNX1 inh,RORgamma inh,Six1-Eya2 blk,VP16 counter
CCN(CC)CC(=O)Nc1sc(C)cc1C(=O)c1ccc(C)cc1,n,n,x,3.2µM,n,6.3µM
NC(=O)NC(=O)CC1S/C(=N/N=C2\CSC(=O)N2)NC1=O (stereo unspecified),n,-93,n,n,-90,n
O=C(N/N=C/c1ccc(O)cc1O)/C(=C/c1ccccc1)CCO,n,-92,u,11µM,-89,u
CCc1noc(C)c1C(=O)OCC(=O)N(C)c1c(N)n(Cc2ccccc2)c(=O)[nH]c1=O,x,n,x,x,n,x
Cc1csc(SCC(=O)Nc2sc3c(c2C#N)CCC3)n1,n,n,n,n,n,n
O=C(/C=C/c1ccc([N+](=O)[O-])cc1)OCC(=O)c1ccc[nH]1,x,n,x,x,n,x
O=C1C(NS(=O)(=O)c2cccs2)=C(N2CCOCC2)C(=O)c2ccccc21,u,n,n,n,n,n
COc1ccc(-c2[nH]ncc2-c2ccc(Cl)cc2)c(O)c1,n,n,n,8.9µM,n,u
COc1ccc(NC(=O)C(Cl)=C(Cl)Cl)cn1,n,n,n,n,n,n
Cc1cccc(OCC(=O)NNC(=O)c2ccccc2OCc2c(C)noc2C)c1,x,n,x,x,n,x
Cc1ccc(S(=O)(=O)NCC(c2cccnc2)N2CCc3ccccc32)cc1 (stereo unspecified),n,x,x,n,n,n
